Assay [1] is described as follows: NCI Yeast Anticancer Drug Screen. Data for the rad50 strain (AID 155).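 Also: 0% = growth of vehicle-only cultures of the same strain.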 The conditions noted are these: S. cerevisiae rad50 strain growth inhibition; at 50.0 µM; active compounds read high. The essentials:
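Genetically altered yeast (DNA repair pathway); compound treatment; growth inhibition vs vehicle ctrl.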

A short description of assay [2]: NCI Yeast Anticancer Drug Screen. Data for the mec2-1 strain (AID 157). The following applies: S. cerevisiae mec2-1 strain, at 50.0 µM, active compounds read high. Summed up:
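Using mec2-1 yeast: add compound, measure growth, express inhibition versus vehicle-treated cultures.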

Assay [3] in a line: NCI Yeast Anticancer Drug Screen. Data for the sgs1 mgt1 strain (AID 161).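 Also: 0% = growth of cultures given vehicle only.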 The conditions noted are these: S. cerevisiae sgs1 mgt1 strain, at 50.0 µM, active compounds read high. The essentials: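 Yeast cells carrying a defined DNA-repair defect were exposed to test compounds. Growth inhibition was measured relative to vehicle-treated controls.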
Assay [4] in a line: NCI Yeast Anticancer Drug Screen. Data for the cln2 rad14 strain (AID 165).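 Also: 0% = growth equal to vehicle treated cultures.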 The following applies: S. cerevisiae cln2 rad14 strain, at 50.0 µM, active compounds read high. The essentials: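 Yeast strain cln2 rad14, bearing defects in cell cycle control and DNA repair, serves as the test system; values reflect growth inhibition compared with vehicle.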
Assay [5] is described as follows: NCI Yeast Anticancer Drug Screen. Data for the bub3 strain (AID 167). The conditions noted are these: S. cerevisiae bub3 mutant strain, at 50.0 µM, active compounds read high. Summed up:
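Yeast carrying a defined mutation is treated with each compound, and growth is compared with that of vehicle-exposed cells to give inhibition.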

Assay [6] in a line: NCI Yeast Anticancer Drug Screen. Data for the mlh1 rad18 strain (AID 175). The conditions noted are these: S. cerevisiae mlh1 rad18 strain growth inhibition; at 50.0 µM; active compounds read high. The essentials: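 Steps: expose repair-defective yeast to compound; measure growth; express inhibition against vehicle-treated controls.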

Values joined by “and” are separate entries in the source; they are usually repeats but may differ in a detail not shown here. Identical values can stand only once. Compounds without any hit were thinned out: in the full panel of roughly 79,000, 15% have a hit. Unmarked numbers belong to inactive results. Active and inactive are the calls of the source. Rule as the data show it: active = growth inhibition above about 70%; inactive = the rest.

The text below walks through data of PubChem BioAssay (NCI).

Take `Cc1nc(N)nc(N)c1CCCOc1ccc(NC(=O)c2cccc(S(=O)(=O)F)c2)cc1`: the growth inhibition in assay [1] is 33.2%; in assay [2], 25.9%; in assay [3], 15.4%; in assay [4], 19.2%; in assay [5], -4.45%; in assay [6], 30.4%.
As for `C[C@H](N)[C@H](O)c1ccccc1`, the growth inhibition in assay [1] was 7.45% and 0.25%; in assay [2], -14.4% and 4.7%; in assay [3], -7.4% and -7.8%; in assay [4], -8.35% and -18.5%; in assay [5] it was -4.3% and 0.95%; in assay [6], -7.3% and -1.15%.
Turning to `CCC(C(=O)NC1CN2CCC1CC2)c1ccccc1` (stereo not drawn), the growth inhibition in assay [1] was -6.25%; in assay [2] it was -23.3%; in assay [3] it was -27.4%; in assay [4], -3.15%; in assay [5], -2.6%; in assay [6] it was -13.2%.
On to `C[C@]12CCC(=O)N[C@@H]1CC[C@@H]1[C@@H]2CC[C@]2(C)[C@@H](OC(=O)COc3ccc(N(CCCl)CCCl)cc3)CC[C@@H]12`, for which the growth inhibition in assay [1] was 0.45%; in assay [2], 4.7%; in assay [3] it was 0.15%; in assay [4] it was 11.8%; in assay [5] it was 5.75%; in assay [6], -12.8%.
In the case of `Cc1nc2ccccc2c(=O)n1-c1ccc(N(CCCl)CCCl)cc1`, the growth inhibition in assay [1] is -0.6%; in assay [2] it was -9.25%; in assay [3], -17.1%; in assay [4], -6.9%; in assay [5], 4.8%; in assay [6], 4.5%.
As to `O=C(NCC(O)CO)c1cc([N+](=O)[O-])cc([N+](=O)[O-])c1N(CCCl)CCCl` (stereo not drawn), the growth inhibition in assay [1] was 31.8%; in assay [2], 19.8%; in assay [3], 28.7%; in assay [4] it was 2.05%; in assay [5], 13.9%; in assay [6] it was 12.6%.
For the molecule `O=C1C=CC(=O)c2c(O)cccc21`, the growth inhibition in assay [1] was 27.4%; in assay [2], 13.2%; in assay [3] it was 38%; in assay [4], 15.4%; in assay [5], 41.3%; in assay [6] it was 29.2%.
In the case of `Nc1cc(N)c([N+](=O)[O-])cc1[N+](=O)[O-]`, the growth inhibition in assay [1] was 20.8%; in assay [2], 2.8%; in assay [3] it was 14.1%; in assay [4], 5.75%; in assay [5], 9.8%; in assay [6], 11.3%.
With `CCOP(=O)(CN(CCO)CCO)OCC`, the growth inhibition was -5.85% in assay [1]; 12% in assay [2]; 11.4% in assay [3]; 0% in assay [4]; -6.5% in assay [5]; 4.25% in assay [6].
For the molecule `CC(=S)N=Cc1c(O)[nH]c(=O)[nH]c1=O`, the growth inhibition was -6.2% in assay [1]; -6.8% in assay [2]; -10.2% in assay [3]; 21.6% in assay [4]; -7.55% in assay [5]; 9.55% in assay [6].
As to `Cc1ccc(Cl)c([N+](=O)[O-])c1`, the growth inhibition in assay [1] was -23.7%; in assay [2] it was -52.5%; in assay [3] it was -30.4%; in assay [4], -3.25%; in assay [5], -20.1%; in assay [6] it was -9.75%.
Turning to `CN1CCC2=C(c3ccccc3)c3ccccc3C2C1` (stereo not drawn), the growth inhibition was 10.3% in assay [1]; -0.55% in assay [2]; 13.4% in assay [3]; -9.85% in assay [4]; 3.8% in assay [5]; 3.55% in assay [6].
In the case of `COc1ccc(C(=O)Cc2c(C(=O)c3ccccc3)c3ccccc3n2C(=O)c2ccccc2)cc1`, the growth inhibition in assay [1] is -2.45%; in assay [2], -18.5%; in assay [3], -9.5%; in assay [4], -57.6%; in assay [5], -23.4%; in assay [6], 5.75%.
Take `CCCCCCCCCCCCCC[As](=O)(O)O`: the growth inhibition in assay [1] was 6.4%; in assay [2], 17.9%; in assay [3], 21.3%; in assay [4] it was 1.65%; in assay [5], 4.5%; in assay [6], 44.5%.
As for `N[C@H]1C2C3CC4C5CC(C42)C1(c1ccccc1)C53` (stereo partly drawn), the growth inhibition is -20.4% in assay [1]; -5.25% in assay [2]; -0.05% in assay [3]; -5.2% in assay [4]; -12% in assay [5]; -6% in assay [6].
For `CCOP(=O)(CSCCC1(C)NC(=O)NC1=O)OCC` (stereo not drawn), the growth inhibition in assay [1] is 8.6%; in assay [2] it was -9.7%; in assay [3], 23.9%; in assay [4], 2.65%; in assay [5], 7.2%; in assay [6] it was 7.45%.
In the case of `N=C(N)SCc1ccc(Cl)c(Cl)c1` (tested in a mixture with another compound), the growth inhibition is 13.6% in assay [1]; 10.8% in assay [2]; -3.55% in assay [3]; -6.1% in assay [4]; 3.5% in assay [5]; 10.7% in assay [6].
In the case of `CC(=O)Nc1ccc(C(=O)O)cc1`, the growth inhibition was 5.05% in assay [1]; -1% in assay [2]; 0.1% in assay [3]; 33% in assay [4]; 0.15% in assay [5]; 1.8% in assay [6].
On to `COc1cccc(OC)c1CCN`, for which the growth inhibition in assay [1] is -27.9%; in assay [2], -5.3%; in assay [3] it was -11.4%; in assay [4] it was -1.1%; in assay [5], -24.8%; in assay [6], -36%.
For the molecule `Nc1ccc(/C=C/C(=O)Nc2ccc(S(=O)(=O)F)cc2)cc1`, the growth inhibition was 22.4% in assay [1]; 96.2% (active) in assay [2]; 21.1% in assay [3]; 40.1% in assay [4]; 99% (active) in assay [5]; 95.5% (active) in assay [6].
Turning to `NCCN.NCCN.O=C([O-])C(=O)[O-].[Cl-].[Co+3]`, the growth inhibition in assay [1] is -22.4%; in assay [2], -16.7%; in assay [3], -31.8%; in assay [4], -0.45%; in assay [5], -24.6%; in assay [6] it was -29.8%.
On to `NC(N)=NCCCCCCCCCCN=C(N)N`, for which the growth inhibition in assay [1] is 0.45%; in assay [2] it was -20.2%; in assay [3], -6.05%; in assay [4] it was 8.4%; in assay [5], -2.35%; in assay [6], -10.3%.
Turning to `O=C(NCP(=O)(O)O)c1cccnc1`, the growth inhibition was -10.7% and -6.8% in assay [1]; -29.5% and -10.8% in assay [2]; -4.9% and 6.8% in assay [3]; -37.6% and -25.1% in assay [4]; -32.8% and -6.75% in assay [5]; 2.85% and -10.2% in assay [6].
